Source: PubChem BioAssay (Tox21)
Where “and” joins values, the source holds several entries; their conditions need not be identical. Equal values may be shown once. Records with an inconclusive call do not appear. A structure can be active in one record and inactive in another. Calls of active or inactive are those of the source. Unless noted, calls come from the whole dose curve; as a rule, active = well fitted curve in the direction sought with a large enough effect in the repeat runs; inconclusive = weak or mixed curves; inactive = no such curve, though single readings can be large; an effect the other way counts as inactive or inconclusive.

What was measured:
[1] = qHTS assay for small molecules that induce genotoxicity in human embryonic kidney cells expressing luciferase-tagged ATAD5 - cell viability (AID 651634; calls by dose curve; note: nearly all actives have a fitted effect of over 25% in size; note: potency is the fitted concentration of half-maximal effect)
Method in brief: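 HEK293T cells carrying luciferase-tagged ATAD5, 2,000 cells/well, exposed to compound for 15.5 hr at 37C. Viability read as live-cell protease activity by CellTiter-Fluor fluorescence after 30 min at 37C.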

[2] = qHTS assay for small molecule disruptors of the mitochondrial membrane potential - cell viability (AID 720634; calls by dose curve;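 note: human HepG2 liver cancer cells; nearly all actives have a fitted effect of over 20% in size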)
Method in brief: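 HepG2 cells, 2,000 per well, attached overnight, then treated 1 hr at 37 C, 5% CO2. Viability read as ATP by CellTiter-Glo luminescence after 30 min at room temperature. Read in the same wells as the m-MPI membrane-potential dye assay.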

[3] = qHTS assay to test for compound auto fluorescence at 590 nm (red) in HepG2 cells (AID 720674)
Method in brief: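 Fluorescence at 590 nm emission following 540 nm excitation was recorded from HepG2 wells one hour after compound transfer, with DMSO-only wells as vehicle and Rose Bengal sodium equivalency as the scale.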

[4] = qHTS assay to test for compound auto fluorescence at 535 nm (green) in HepG2 cells (AID 720675); note: potency is the fitted concentration of half-maximal effect
[5] = qHTS assay to test for compound auto fluorescence at 460 nm (blue) in HEK293 cells (AID 720678); note: potency is the fitted concentration of half-maximal effect
Method in brief: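 HEK293, 2,000 cells/well, 10% dialyzed FBS; attach 4-5 hr 37C; pin compound or DMSO; o/n 37C/5% CO2; fluorescence 405/460 nm; triamterene-equivalent units.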

[6] = qHTS assay to test for compound auto fluorescence at 535 nm (green) in HEK293 cells (AID 720680)
[7] = qHTS assay to test for compound auto fluorescence at 460 nm (blue) in HEK293 cell free culture (AID 720681); note: potency is the fitted concentration of half-maximal effect
Method in brief: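 Compounds were added to cell-free DMEM with 10% FBS and fluorescence read directly. The blue channel used 405 nm excitation and 460 nm emission, with triamterene as the reference fluorophore.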

[8] = qHTS assay to test for compound auto fluorescence at 535 nm (green) in HEK293 cell free culture (AID 720682)
Method in brief: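 Intrinsic compound fluorescence is measured in culture medium containing 10% FBS, with excitation at 485 nm and detection at 535 nm, referenced to fluorescein.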

[9] = qHTS assay to test for compound auto fluorescence at 590 nm (red) in HEK293 cell free culture (AID 720683)
Method in brief: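 Cell-free wells of DMEM with 10% FBS received compound, and intrinsic fluorescence was read at excitation/emission 540/590 nm. Values expressed as equivalence to Rose Bengal sodium.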

[10] = qHTS assay to test for compound auto fluorescence at 590 nm (red) in HepG2 cell free culture (AID 720684)
Method in brief: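 Compound was pinned into wells holding MEM with 10% FBS and no cells, and red fluorescence was read at Ex/Em 540/590 nm. Signal is expressed as auto fluorescence equivalency relative to Rose Bengal sodium.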

[11] = qHTS assay to test for compound auto fluorescence at 460 nm (blue) in HepG2 cell free culture (AID 720685); note: potency is the fitted concentration of half-maximal effect
Method in brief: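 Compound (23 nL) or DMSO pinned into cell-free MEM with 10% FBS; blue fluorescence read at 405/460 nm excitation/emission, expressed as auto-fluorescence equivalency to triamterene.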

[12] = qHTS assay to test for compound auto fluorescence at 535 nm (green) in HepG2 cell free culture (AID 720686); note: potency is the fitted concentration of half-maximal effect
[13] = qHTS assay to test for compound auto fluorescence at 460 nm (blue) in HepG2 cells (AID 720687); note: potency is the fitted concentration of half-maximal effect
Method in brief: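 HepG2 cells in MEM with 10% FBS, attached overnight at 37 C, were exposed to compound or DMSO for 1 hr at 37 C, 5% CO2. Blue fluorescence was read at 405/460 nm, with triamterene as reference fluorophore.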

[14] = qHTS assay for small molecule agonists of the p53 signaling pathway - cell viability (AID 651633; calls by dose curve; note: nearly all actives have a fitted effect of over 30% in size; note: potency is the fitted concentration of half-maximal effect)
Method in brief: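 p53RE-bla cells were treated with compound for 16 hours at 37 C. Cytotoxicity was then measured as CellTiter-Glo luminescence after 30 min at room temperature.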

[15] = qHTS assay for small molecule disruptors of the mitochondrial membrane potential (AID 720635); note: potency is the fitted concentration of half-maximal effect
Method in brief: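 HepG2 cells exposed to compound 1 hr at 37C, then Mito-MPS dye 30 min. Ratio read of aggregate (540/590 nm) versus monomer (490/535 nm) fluorescence.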

[16] = qHTS assay to test for compound auto fluorescence at 590 nm (red) in HEK293 cells (AID 720679)
Method in brief: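 Intensity at 540nm excitation and 590nm emission is reported as Rose Bengal sodium-equivalent autofluorescence. Measurements followed overnight exposure (37C, 5% CO2) of HEK293 cells, 2,000 per well, to 23 nL compound.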

[17] = target: Glucocorticoid receptor (Homo sapiens) (UniProt P04150); experiment: qHTS assay to identify small molecule agonists of the glucocorticoid receptor (GR) signaling pathway (AID 720691; active = well fitted activation curve with a large enough effect in the signal ratio in the repeat runs, not every such curve was filed as active; the % refers to the signal ratio); details: GR-bla HeLa, beta-lactamase reporter ratio, 18 h; activation: at 62.4 µM (top of the series)
Chain of Glucocorticoid receptor (Homo sapiens) (P04150 whole entry, looked up): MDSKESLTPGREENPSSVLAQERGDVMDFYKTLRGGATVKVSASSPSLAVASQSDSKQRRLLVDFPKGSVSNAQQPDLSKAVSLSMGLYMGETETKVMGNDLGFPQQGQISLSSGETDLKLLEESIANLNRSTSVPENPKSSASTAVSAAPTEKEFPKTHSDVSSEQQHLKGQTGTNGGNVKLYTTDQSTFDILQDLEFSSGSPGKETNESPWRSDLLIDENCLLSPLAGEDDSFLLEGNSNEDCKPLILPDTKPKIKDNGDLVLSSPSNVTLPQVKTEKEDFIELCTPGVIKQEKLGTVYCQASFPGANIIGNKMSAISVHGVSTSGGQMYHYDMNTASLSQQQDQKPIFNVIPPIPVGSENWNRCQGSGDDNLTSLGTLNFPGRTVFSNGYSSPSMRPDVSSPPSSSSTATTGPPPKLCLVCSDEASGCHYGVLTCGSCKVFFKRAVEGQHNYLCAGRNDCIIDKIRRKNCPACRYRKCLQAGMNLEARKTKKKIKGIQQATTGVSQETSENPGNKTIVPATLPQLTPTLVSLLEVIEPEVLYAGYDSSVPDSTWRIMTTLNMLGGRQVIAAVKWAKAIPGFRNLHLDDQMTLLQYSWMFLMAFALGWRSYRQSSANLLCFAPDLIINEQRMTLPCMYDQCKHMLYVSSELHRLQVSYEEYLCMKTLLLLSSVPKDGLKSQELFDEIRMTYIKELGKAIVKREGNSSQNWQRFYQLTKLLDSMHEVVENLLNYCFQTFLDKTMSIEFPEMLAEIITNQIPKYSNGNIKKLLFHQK
Method in brief: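 GR-bla HeLa cells carrying a GRE-driven beta-lactamase reporter, exposed to compounds for 18 h at 37 C. Reporter activation read as fluorescence after 2 h with LiveBLAzer B/G FRET substrate at room temperature.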

[18] = target: Glucocorticoid receptor (Homo sapiens) (UniProt P04150); experiment: qHTS assay to identify small molecule antagonists of the glucocorticoid receptor (GR) signaling pathway (AID 720692; active = well fitted inhibition curve with a large enough effect in the signal ratio in the repeat runs, not every such curve was filed as active; the % refers to the signal ratio; note: potency is the fitted concentration of half-maximal effect)
Method in brief: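 GR-bla HeLa cells carrying a GRE-driven beta-lactamase reporter received compound after 4 h plating, then dexamethasone (5 nM final). After 18 h at 37C, the FRET substrate was loaded for 2 h at room temperature and fluorescence read.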
% is set by controls: 0 for no effect and ±100 for the full control effect; tags give direction and shape of the fitted curve or compound fluorescence and quenching.

CCC1=C[C@@H]2CN(C1)Cc1c([nH]c3ccccc13)[C@@](C(=O)OC)(c1cc3c(cc1OC)N(C)[C@H]1[C@@](O)(C(=O)OC)[C@H](OC(C)=O)[C@]4(CC)C=CCN5CC[C@]31[C@@H]54)C2
inactive: Potency [2] | Potency [3] | Potency [4] | Potency [5] | outcome [6] | Potency [7] | outcome [8] | Potency [9] | Potency [10] | Potency [11] | Potency [12] | Potency [13]
active: Potency [1] 1.19 µM

COc1ccc(C(=O)/C(Br)=C\C(=O)O)cc1
inactive: Potency [14] | Potency [2] | Potency [15] | Potency [3] | Potency [4] | Potency [5] | Potency [16] | outcome [6] | Potency [7] | outcome [8] | Potency [9] | Potency [10] | Potency [11] | Potency [12] | Potency [13] | Potency [17] | Potency [18]

Cc1cc(=O)oc2cc(N(C)C)ccc12
active: Potency [5] 39.8 µM [fluorescent] | Potency [7] 39.8 µM | Potency [11] 44.7 µM [fluorescent] | Potency [13] 44.7 µM [fluorescent]
inactive: Potency [14] | Potency [2] | Potency [3] | Potency [4] | Potency [16] | outcome [6] | outcome [8] | Potency [9] | Potency [10] | Potency [12]

CNc1ccc(O)cc1
inactive: Potency [1] | Potency [3] | Potency [4] | Potency [5] | Potency [16] | outcome [6] | Potency [7] | outcome [8] | Potency [9] | Potency [10] | Potency [11] | Potency [12] | Potency [13]

CC(C)(C)C(=O)OCOC(=O)[C@@H]1N2C(=O)[C@@H](NC(=O)[C@H](N)c3ccccc3)[C@H]2SC1(C)C
inactive: Potency [14] | Potency [1] | Potency [2] | Potency [15] | fluorescence, relative to Rose Bengal [3] 0.612% [at 18.6 µM] | fluorescence, % of fluorescein control [4] -0.113% [at 18.6 µM] | fluorescence, % of fluorescent control [16] 0.201% [at 18.6 µM] | fluorescence, % of fluorescein [6] -0.024% [at 18.6 µM] | fluorescence, % of fluorescent control [7] 0.0397% [at 18.6 µM] | activity change [8] 0.023% [at 18.6 µM] | fluorescence, % of fluorescent control [9] 0.0827% [at 18.6 µM] | fluorescence, % of Rose Bengal [10] -0.0322% [at 18.6 µM] | fluorescence, % of fluorescent control [11] 0.014% [at 18.6 µM] | fluorescence, % of fluorescent control [13] 0.061% [at 18.6 µM]

[Cl][Au]([Cl])[Cl]
inactive: Potency [2] | Potency [3] | Potency [4] | Potency [5] | outcome [6] | Potency [7] | outcome [8] | Potency [9] | Potency [10] | Potency [11] | Potency [12] | Potency [13]
active: Potency [14] 68.6 µM | Potency [1] 30.6 µM

NNc1nc(-c2ccccc2)cs1
active: Potency [1] 4.99 µM | Potency [15] 1.58 µM
inactive: Potency [2] | Potency [3] | Potency [4] | Potency [5] | Potency [16] | outcome [6] | Potency [7] | outcome [8] | Potency [9] | Potency [10] | Potency [11] | Potency [12] | Potency [13] | Potency [17]

CC(=O)S[C@@H]1CC2=CC(=O)CC[C@]2(C)[C@H]2CC[C@@]3(C)[C@@H](CC[C@@]34CCC(=O)O4)[C@H]12
inactive: Potency [14] | Potency [1] | Potency [2] | Potency [3] | Potency [4] | outcome [6] | Potency [7] | outcome [8] | Potency [9] | Potency [10] | Potency [11] | Potency [13]
active: Potency [18] 5.35 µM

CCCCCCCCCCCC(=O)NCCCN(C)C
active: Potency [14] 27.3 µM
inactive: Potency [4] | Potency [16] | outcome [6] | Potency [7] | outcome [8] | Potency [9] | Potency [10] | Potency [11] | Potency [12] | Potency [13]

O=C(O)c1cc(O)c2c(c1)C(=O)c1cccc(O)c1C2=O
active: Potency [15] 2.51 µM
inactive: Potency [14] | Potency [2] | Potency [3] | Potency [4] | Potency [5] | Potency [16] | outcome [6] | Potency [7] | outcome [8] | Potency [9] | Potency [10] | Potency [11] | Potency [12] | Potency [13] | Potency [18]

O=C(O)c1ccc(Cl)c(Cl)c1
inactive: Potency [14] | Potency [1] | Potency [2] | Potency [3] | Potency [4] | Potency [5] | Potency [16] | outcome [6] | Potency [7] | outcome [8] | Potency [9] | Potency [10] | Potency [11] | Potency [12] | Potency [13]

CCc1oc2ccccc2c1C(=O)c1cc(Br)c(O)c(Br)c1
active: Potency [14] 26.6 µM | Potency [15] 5.96 µM | Potency [18] 15.1 µM
inactive: Potency [1] | Potency [4] | Potency [5] | outcome [6] | Potency [7] | outcome [8] | Potency [9] | Potency [10] | Potency [11] | Potency [12] | Potency [13]

CC(=O)N1CCN(c2ccc(OC[C@H]3CO[C@](Cn4ccnc4)(c4ccc(Cl)cc4Cl)O3)cc2)CC1
inactive: Potency [2] | Potency [3] | Potency [4] | Potency [5] | Potency [16] | outcome [6] | Potency [7] | outcome [8] | Potency [9] | Potency [10] | Potency [11] | Potency [12] | Potency [13] | Potency [18]
inactive and 61.1 µM (active): Potency [14]
active: Potency [15] 4.86 µM

CCCCCCCCNC(C)C(O)c1ccc(SC(C)C)cc1 (centres undefined)
inactive: Potency [4] | Potency [16] | outcome [6] | Potency [7] | outcome [8] | Potency [9] | Potency [10] | Potency [11] | Potency [13]
active: Potency [14] 10.6 µM | Potency [1] 10.6 µM

Nc1ccc2c3c(cccc13)-c1ccccc1-2
inactive: Potency [3] | Potency [16] | Potency [9] | Potency [10]
active: Potency [15] 4.91 µM | Potency [4] 39.8 µM | Potency [12] 39.8 µM [fluorescent]
